Hits are enriched below; roughly 11% of the tested compounds scored in any of these assays.
Pf growth 48h = inhibits P. falciparum growth in the first generation, 48 h; Potency, µM (highest dose often 28.7 µM), without a hit: top-dose activity change, negative = inhibition, most hits filed as inhibitors; AID 504832; 310,000 tested, 5.9% active; P. falciparum luciferase growth in erythrocytes, 48 h
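Cell-based growth assay: transgenic P. falciparum expressing firefly luciferase, cultured in red cells within RPMI 1640 containing 0.5% w/v Albumax, 24 mM bicarbonate and gentamycin. A drop in luciferase activity indicates inhibition.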
Pf growth 96h = P. falciparum growth inhibition at 96 hours. Potency, µM (series often up to 28.7 µM), for the others: top-dose activity change, negative = inhibition, hits mostly inhibitors. AID 504834. P. falciparum luciferase reporter growth, 96 h. 320,000 tested, 6.9% active
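Cell-based qHTS: luciferase-tagged P. falciparum in erythrocytes (2% hematocrit, 0.05% parasitemia final) incubated with compounds for 96 hours, 37 C, 5% CO2; luciferase detection reagent then added and luminescence measured.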
AMA1 RON2 block = AMA1-RON2 (P. falciparum) interaction inhibition; AlphaScreen AMA1-biotinylated RON2 peptide binding; 360,000 tested, 0.2% active; Potency, µM (highest dose often 58.2 µM), for the others: at the top dose activity change, negative = inhibition, hits mostly inhibitors;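 note: 0% = vehicle wells and -100% = peptide control; nearly all actives have a fitted effect of over 45% in size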
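AMA1 (3D7) with his tag at 25 nM final met compounds first, then biotinylated RON2 peptide at 25 nM; detection used donor plus acceptor beads, 10 µg/mL apiece, read by AlphaScreen after 30 min at room temperature.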
HCV inhibitor = blocks hepatitis C virus; Huh7.5.1 HCVcc-Cre infection, luciferase reporter, 44 h; Potency, µM (series often up to 41.8 µM), inactives show top-dose activity change, negative = inhibition, most hits filed as inhibitors; 340,000 tested, 3.4% active
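Infectious HCVcc-Cre (~0.5 moi) was added to cells just after compound, with cells seeded 4 h earlier at 1,000 per well. Luciferase activity after 44 h culture reported infection; substrate was incubated 15 min at room temperature before reading.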
The depositor's hits bear a star; [ ] = dose if it differs, or a comment. Calls come from the whole dose curve; as a rule, active = well fitted curve in the direction sought with a large enough effect; inconclusive = small, poorly fitted or top-dose-only effect, or another doubt; inactive = no such curve, though single readings can be large; an effect the other way counts as inactive or inconclusive. Unless noted, % is set by controls: 0 for no effect and ±100 for the full control effect; potency is the fitted concentration of half-maximal effect.

`CCn1c2ccccc2c2cc(NC(=O)C(C)Oc3ccc(OC)cc3)ccc21` (stereo not given) gave Pf growth 48h inconclusive, Pf growth 96h 5.86µM*, AMA1 RON2 block -8.3% and HCV inhibitor inconclusive.
Screening O=C(CCc1c[nH]c2ccccc12)N1CCCC1 returned Pf growth 48h 12.6%, Pf growth 96h 23.0%, AMA1 RON2 block -7.5% and HCV inhibitor -27.5%.
For Cc1nc2c(sc(=S)n2Cc2ccco2)c(=O)n1CC(=O)Nc1cc(F)ccc1F the results were Pf growth 48h -25.3%, Pf growth 96h inconclusive, AMA1 RON2 block -3.2% and HCV inhibitor 12.6µM*.
For CCNC(=O)C1(C)CCCN(Cc2noc(-c3c(C)noc3C)n2)C1 (stereo not given) the results were AMA1 RON2 block -4.7%.
`CC(C)(C)C(=O)/C(=C\c1cccc([N+](=O)[O-])c1)n1cncn1` gave Pf growth 48h 13.1µM*, Pf growth 96h -1.4%, AMA1 RON2 block -2.8% and HCV inhibitor 2.51µM*.
O=C(c1cc2nc(-c3ccccc3)cc(C(F)(F)F)n2n1)N1CCOCC1 was read as Pf growth 48h 19.4%, AMA1 RON2 block -3.3% and HCV inhibitor inconclusive.
COc1ccc(OC)c(NC(=O)c2ccc(CN(c3cc(Cl)ccc3C)S(=O)(=O)c3ccccc3)cc2)c1 was read as Pf growth 48h 1.47µM*, Pf growth 96h inconclusive, AMA1 RON2 block -0.4% and HCV inhibitor -16.5%.
`Cc1ccc(NC(=O)CSc2nnc(C3CC3)n2C)cc1S(=O)(=O)N1CCCCC1` gave Pf growth 48h 13.1µM*, Pf growth 96h inconclusive, AMA1 RON2 block 5.1% and HCV inhibitor inconclusive.
For CC(=O)c1ccc(OCc2cc(C(=O)N3CC4C[C@@H]5CC3C[C@H](C4)C5)no2)cc1 the results were Pf growth 48h 7.6%, Pf growth 96h 0.0%, AMA1 RON2 block -4.2% and HCV inhibitor inconclusive.
CC(C)(C)S(=O)(=O)N1Cc2cc(CO)cc(CCO)c2[C@@H]1CCO was read as AMA1 RON2 block -5.9% and HCV inhibitor 15.2%.
`COc1cc(NC(=O)c2ccc3c(c2)OCO3)c2ncccc2c1` gave Pf growth 48h 115.6%, AMA1 RON2 block 10.6% and HCV inhibitor inconclusive.
Screening Cc1nc(NC(=O)c2cccnc2Cl)sc1C returned AMA1 RON2 block -0.9% and HCV inhibitor -16.8%.
`Cn1c(Cn2cnc([N+](=O)[O-])n2)nnc1SCC(=O)Nc1ccccc1` gave Pf growth 48h 14.1%, Pf growth 96h 2.94µM*, AMA1 RON2 block 30.0% and HCV inhibitor -0.6%.
`COc1ccccc1Nc1cc(C)nc(Nc2ccccc2OC)n1` gave Pf growth 48h inconclusive, Pf growth 96h 10.4µM*, AMA1 RON2 block -22.9% and HCV inhibitor 2.51µM*.
`CC(C)(C)CC(=O)Nc1nnc(SCC(=O)NC2CCCCC2)s1` gave Pf growth 48h inconclusive, Pf growth 96h 3.7%, AMA1 RON2 block 3.1% and HCV inhibitor 0.3%.
CCCCN(CC)CCCNC(=S)Nc1ccc2nc(N3CCN(C)CC3)cc(C)c2c1 was read as Pf growth 48h inconclusive, Pf growth 96h -1.0%, AMA1 RON2 block -8.8% and HCV inhibitor -29.6%.
Screening CCN(CC)c1ccc(N=Nc2nn(C)c(C)c2[N+](=O)[O-])cc1 returned Pf growth 48h inconclusive, Pf growth 96h 3.7µM*, AMA1 RON2 block -25.3%[11.6 µM] and HCV inhibitor inconclusive.
For Cc1c(Cl)ccc2c(C(=O)NCCN3CCCCC3)cc(-c3ccccn3)nc12 the results were Pf growth 48h inconclusive, Pf growth 96h inconclusive, AMA1 RON2 block 8.0% and HCV inhibitor 5.62µM*.
NC1=NC[C@H](Cc2ccc(O)cc2)N1CCc1cc(C(F)(F)F)cc(C(F)(F)F)c1 was read as Pf growth 48h 5.22µM*, Pf growth 96h 2.08µM*, AMA1 RON2 block -4.6% and HCV inhibitor 18.4%.
Cc1cc(C)c2sc(NNC(=O)c3ccc(S(=O)(=O)N4CCc5ccccc5C4)cc3)nc2c1 was read as Pf growth 48h inconclusive, Pf growth 96h 11.7µM*, AMA1 RON2 block 38.0% and HCV inhibitor 2.82µM*.
Screening CC1CCN(C2=C(NS(=O)(=O)c3ccccc3)C(=O)c3ccccc3C2=O)CC1 returned Pf growth 48h inconclusive, Pf growth 96h inconclusive, AMA1 RON2 block inconclusive and HCV inhibitor -22.7%.
COc1ccc(C2NC(=S)NC3=C2CCc2cc(OC)ccc23)cc1 (stereo not given) was read as Pf growth 48h inconclusive, Pf growth 96h 5.86µM*, AMA1 RON2 block 6.2% and HCV inhibitor inconclusive.
Screening N/C(=N\N=C/c1ccc(F)cc1)N/N=C\c1ccc(F)cc1 returned Pf growth 48h 0.738µM*, Pf growth 96h inconclusive, AMA1 RON2 block 29.9% and HCV inhibitor -21.4%.
For O=C(Nc1ncccn1)c1ccc([N+](=O)[O-])o1 the results were Pf growth 48h 8.28µM*, Pf growth 96h 64.0%, AMA1 RON2 block 0.0% and HCV inhibitor inconclusive.
`COc1ccc(S(=O)(=O)NCc2cc(=O)n(C)c(=O)n2C)cc1F` gave Pf growth 48h 23.1%, Pf growth 96h -1.4%, AMA1 RON2 block -4.7% and HCV inhibitor 10.2%.
`Cc1cc(C)c2c(CN3CCN(C/C=C/c4ccccc4)CC3)cc(=O)oc2c1` gave Pf growth 48h 9.28µM*, Pf growth 96h 7.38µM*, AMA1 RON2 block -25.2% and HCV inhibitor inconclusive.
`CC(C)C(C(=O)N1CCOCC1)N1C(=O)c2ccccc2C1=O` (stereo not given) gave Pf growth 48h 12.4%, Pf growth 96h 10.4µM*, AMA1 RON2 block 16.0% and HCV inhibitor -2.6%.
Screening COc1ccc(CCn2c(=N)c(C(=O)NC3CCCC3)cc3c(=O)n4cccc(C)c4nc32)cc1 returned Pf growth 48h 0.828µM*, Pf growth 96h 0.522µM*, AMA1 RON2 block 1.7% and HCV inhibitor -12.7%.
CCCCCC(O)(c1ccccc1)C(CN1CCOCC1)c1ccccc1 (stereo not given) was read as Pf growth 48h 2.62µM*, Pf growth 96h 0.0%, AMA1 RON2 block -11.9% and HCV inhibitor inconclusive.
Screening CCC(Sc1nc2ncccc2[nH]1)C(=O)NCCc1ccccc1 (stereo not given) returned Pf growth 48h 30.1%, Pf growth 96h -3.2%, AMA1 RON2 block 0.1% and HCV inhibitor -6.5%.
`CCOCCCNC(=O)c1cn(C)c2ccc(S(=O)(=O)N3CCCCC3)cc2c1=O` gave Pf growth 48h -5.5%, Pf growth 96h inconclusive, AMA1 RON2 block 0.0% and HCV inhibitor 23.8%.
Screening Cc1ccc(CNC(=O)COC(=O)c2ccc(S(=O)(=O)N3CCOCC3)cc2)cc1 returned AMA1 RON2 block -7.4% and HCV inhibitor 3.2%.
CC1(C)CN2C(=S)N(c3ccccc3)C(c3ccccc3)N2C1 (stereo not given) was read as Pf growth 96h 8.28µM*, AMA1 RON2 block 27.3% and HCV inhibitor 9.3%.
Screening Cc1ccccc1C(=O)/C=C1/SCC(=O)N1C returned Pf growth 48h 13.7%, Pf growth 96h 49.5%, AMA1 RON2 block 2.7% and HCV inhibitor 1.0%.
Cc1ccc(S(=O)(=O)Cn2nnnc2CN(Cc2ccco2)CC2CCCO2)cc1 (stereo not given) was read as Pf growth 48h inconclusive, Pf growth 96h 4.15µM*, AMA1 RON2 block 0.0% and HCV inhibitor 11.7%.
